These results are taken from the supplement of paper PMC6522484.

± gives the standard deviation of the averaged measurements.

In assay [1] the test system is DLD1. In words: cell viability (CellTiter-Glo) relative to plate median (fraction of plate median); higher = more viable cells. As to conditions: 5 µM; treatment time 24 h; reporter: 7TFP. Summed up: (§1)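 Signals from firefly luciferase or CellTiterGlo readouts were normalised well by well to the plate median using webcellHTS2, additively and with no log transformation. They came from colorectal cancer cell lines stably holding lentiviral TCF/Wnt firefly luciferase reporters (7TFP or TCF4/Wnt), treated with library compounds at a final 5 µM for 24 h. The mean of two independent replicates is given.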
A general note: In ATP-based viability assays light output follows the ATP content of the culture.

The test system of assay [2] is HCT116. Described as above. As to conditions: 5 µM; treatment time 24 h; reporter: TCF4/Wnt. In outline: as §1
The test system of assay [3] is SW480. The assay is described as above. As to conditions: 5 µM; treatment time 24 h; reporter: 7TFP. Summed up: as §1
The subject of assay [4] is DLD1. In words: TCF/Wnt firefly luciferase reporter signal relative to plate median (fraction of plate median); higher = higher Wnt reporter signal. As to conditions: 5 µM; treatment time 24 h; reporter: 7TFP. In outline:
as §1

Assay [5] relates to SW480. The description is as above. As to conditions: 5 µM; treatment time 24 h; reporter: 7TFP. In outline: as §1

For the compound `Oc1cc2c(cc1O)C1c3ccc(O)c(O)c3OCC1(O)C2` (stereo not given), the cell viability was found to be 1.03 ± 0.028 in assay [1], 1.04 ± 0.028 in assay [2] and 1 ± 0.023 in assay [3]. The “TCF/Wnt firefly luciferase reporter signal” value in assay [4] turned out to be 0.944 ± 0.035; in assay [5], 1.04 ± 0.035.
The like results for `NC(=O)N1c2ccccc2CC(=O)c2ccccc21` were, in that order, 0.9 ± 0.09, 0.847 ± 0.09, 1.03 ± 0.014, 1.06 and 1.1 ± 0.14.
As to `CC(=O)OCC(=O)[C@H]1CC[C@H]2[C@@H]3CCC4=CC(=O)CC[C@]4(C)[C@H]3CC[C@]12C`, the cell viability turned out to be 0.952 ± 0.082 in assay [1], 0.961 ± 0.13 in assay [2] and 0.974 ± 0.0014 in assay [3]. The “TCF/Wnt firefly luciferase reporter signal” value in assay [4] was 1.11 ± 0.05; in assay [5], 0.93 ± 0.059.
In the case of `COC(=O)C[C@H]1C(C)(C)C(=O)[C@@H]2CC3=C(CC[C@]4(C)C3=CC(=O)O[C@H]4c3ccoc3)[C@@]1(C)C2=O`, the cell viability in assay [1] worked out at 0.96 ± 0.032; in assay [2], 0.979 ± 0.058; in assay [3] it was 0.944 ± 0.018. The “TCF/Wnt firefly luciferase reporter signal” value in assay [4] came to 0.782 ± 0.35; in assay [5] it was 0.954 ± 0.029.
On to `CC(=O)O[C@H]1CC[C@]2(C)C3=C(CC[C@H]2C1(C)C)[C@]1(C)CC[C@H]([C@H](C)CCC=C(C)C)[C@@]1(C)CC3`, for which the cell viability worked out at 0.966 ± 0.036 in assay [1], 0.957 ± 0.055 in assay [2] and 0.953 ± 0.034 in assay [3]. In addition, the “TCF/Wnt firefly luciferase reporter signal” value in assay [4] is 0.9 ± 0.098; in assay [5], 0.958 ± 0.1.
In the same order, the values of `COc1ccc(-c2oc3cc(O[C@@H]4O[C@H](CO)[C@@H](O)[C@H](O)[C@H]4O)c(OC)c(O)c3c(=O)c2OC)cc1O` are 1.05 ± 0.057, 1.19 ± 0.17, 1, 1.05 ± 0.035 and 1.02 ± 0.11.
In the case of `CCN1CCCC(OC(=O)C(c2ccccc2)c2ccccc2)C1` (stereo not given), the cell viability in assay [1] was 0.981; in assay [2], 1.01; in assay [3], 0.953 ± 0.025. Besides, the “TCF/Wnt firefly luciferase reporter signal” value in assay [4] was 0.941 ± 0.076; in assay [5] it was 1.01 ± 0.07.
Take `CC(c1cc2ccccc2s1)N(O)C(N)=O` (stereo not given): the cell viability is 1.03 ± 0.067 in assay [1], 1.02 ± 0.057 in assay [2] and 1.05 ± 0.035 in assay [3]. For the same compound, the entries for the “TCF/Wnt firefly luciferase reporter signal” value in assay [4] and in assay [5] were 1.13 ± 0.014 and 0.946 ± 0.074, respectively.
In the same order, the values of `Clc1ccc(COC(Cn2ccnc2)c2ccc(Cl)cc2Cl)c(Cl)c1` (stereo not given) are 0.964 ± 0.042, 1.01 ± 0.014, 0.973 ± 0.0099, 1.04 ± 0.11 and 1.04 ± 0.12.
The like results for `CO[C@@]1(NC(=O)Cc2cccs2)C(=O)N2C(C(=O)O)=C(COC(N)=O)CS[C@@H]21` were, in that order, 1.06 ± 0.078, 1.08 ± 0.2, 0.968 ± 0.023, 1.07 ± 0.11 and 0.887 ± 0.021.
In the same order, the values of `NC1(C(=O)O)CC1` are 0.997 ± 0.061, 0.9665 ± 0.0021, 0.9795 ± 0.0064, 0.885 ± 0.045 and 0.919 ± 0.059.
In the case of `Nc1c(Br)cc(Br)cc1CN[C@H]1CC[C@H](O)CC1`, the values for the cell viability in assay [1], in assay [2] and in assay [3] were 0.914 ± 0.066, 1.09 ± 0.11 and 0.946 ± 0.029, respectively. Further, the “TCF/Wnt firefly luciferase reporter signal” value was determined as 0.944 ± 0.19 in assay [4] and 0.887 ± 0.016 in assay [5].
Take `OCCN1CCN(CCCN2c3ccccc3Sc3ccc(C(F)(F)F)cc32)CC1`: the cell viability came out at 0.902 ± 0.082 in assay [1], 0.973 ± 0.019 in assay [2] and 1.05 ± 0.09 in assay [3]. The entries for the “TCF/Wnt firefly luciferase reporter signal” value in assay [4] and in assay [5] were 0.927 ± 0.12 and 1.04 ± 0.1, respectively.
In the same order, the values of `NC(=O)c1ncn([C@@H]2O[C@H](CO)[C@@H](O)[C@H]2O)c1N` are 0.989 ± 0.03, 0.947 ± 0.055, 0.949 ± 0.04, 1 ± 0.012 and 0.927 ± 0.044.
In the same order, the values of `C[C@@H]1CCCCCCCCC[C@H](OC(=O)CCC(=O)O)C(=O)/C=C/C(=O)O1` are 1.03 ± 0.05, 1.09 ± 0.11, 1.02 ± 0.028, 1.17 ± 0.05 and 1.09 ± 0.014.
